Assay results from the supplement of paper PMC6555819.

Legend:
Experiment in all cases: PBM binding z-score (relative to random genomic background probes); higher = stronger binding; sequences stand for … in GC…GCGATTGACAGCGTAGAATGAAGG
[1] = system: FXR:RXRa (NR concentration 270 nM, RXRa partner concentration 90 nM)
Outline: (§1)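 Binding buffer was PBS pH 7.4 with 2% milk, 0.02% Triton X-100, 1 mM DTT, 0.2 mg/mL BSA and 0.4 mg/ml salmon testes DNA. In it, ligand-free nuclear receptor dimers were incubated 1 h on custom Agilent 4×180K protein-binding microarrays carrying double-stranded probes. Antibodies against each partner (one per run) detected binding, and z-scores were calculated against random background probes after regression normalization of scanned fluorescence.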

[2] = system: LXRa:RXRa (NR concentration 270 nM, RXRa partner concentration 90 nM)
Outline: as §1

[3] = system: LXRa homodimer (NR concentration 270 nM)
Outline: as §1

[4] = system: LXRb:RXRa (NR concentration 270 nM, RXRa partner concentration 90 nM)
Outline: as §1

[5] = system: LXRb homodimer (NR concentration 270 nM)
Outline: as §1

[6] = system: PPARa:RXRa (NR concentration 270 nM, RXRa partner concentration 90 nM)
Outline: as §1

[7] = system: PPARg:RXRa (NR concentration 180 nM, RXRa partner concentration 90 nM)
Outline: as §1

[8] = system: PPARg:RXRa 270nM:90nM, anti-RXR (NR concentration 270 nM, RXRa partner concentration 90 nM)
Outline: as §1

[9] = system: PPARg:RXRa 30nM:10nM, anti-RXR (NR concentration 30 nM, RXRa partner concentration 10 nM)
Outline: as §1

[10] = system: PPARg:RXRa 90nM:30nM, anti-RXR (NR concentration 90 nM, RXRa partner concentration 30 nM)
Outline: as §1

[11] = system: PPARg:RXRa DBDmut IVT, anti-RXR (DBD mutation: RXRa K156A/R161A, NR concentration 270 nM, RXRa partner concentration 90 nM)
Outline: as §1

[12] = system: PPARg:RXRa IVT, anti-PPARg (NR concentration 270 nM, RXRa partner concentration 90 nM)
Outline: as §1

[13] = system: PPARg DBDmut:RXRa IVT, anti-PPARg (DBD mutation: PPARg1 K132A/R137A, NR concentration 270 nM, RXRa partner concentration 90 nM)
Outline: as §1

[14] = system: PPARg DBDmut IVT, anti-PPARg (DBD mutation: PPARg1 K132A/R137A, NR concentration 270 nM)
Outline: as §1

[15] = system: PPARg homodimer (NR concentration 180 nM)
Outline: as §1

[16] = system: PXR:RXRa (NR concentration 270 nM, RXRa partner concentration 90 nM)
Outline: as §1

[17] = system: PXR homodimer (NR concentration 270 nM)
Outline: as §1

[18] = system: RARa:RXR (NR concentration 270 nM, RXRa partner concentration 90 nM)
Outline: as §1

[19] = system: RARa homodimer (NR concentration 270 nM)
Outline: as §1

[20] = system: RARb:RXRa (NR concentration 270 nM, RXRa partner concentration 90 nM)
Outline: as §1

CAGCCTAGGTCAGGGCCAGTATTGGAGGAACGTT
PBM binding z-score [1]: 1.65
PBM binding z-score [2]: 0.996
PBM binding z-score [3]: -0.403
PBM binding z-score [4]: 0.567
PBM binding z-score [5]: -1.11
PBM binding z-score [6]: 2.03
PBM binding z-score [7]: 0.396
PBM binding z-score [8]: 0.87
PBM binding z-score [9]: -0.497
PBM binding z-score [10]: 0.402
PBM binding z-score [11]: 1.37
PBM binding z-score [12]: 1.29
PBM binding z-score [13]: -1.49
PBM binding z-score [14]: -1.57
PBM binding z-score [15]: 0.568
PBM binding z-score [16]: 0.0346
PBM binding z-score [17]: -0.593
PBM binding z-score [18]: 1.02
PBM binding z-score [19]: -0.698
PBM binding z-score [20]: 3.35

CGAACTAGGTCATTGACGGGACAGTGAATAGTAA
PBM binding z-score [1]: 4.27
PBM binding z-score [2]: 2.52
PBM binding z-score [3]: 0.242
PBM binding z-score [4]: 1.81
PBM binding z-score [5]: -0.0446
PBM binding z-score [6]: 4.64
PBM binding z-score [7]: 7.48
PBM binding z-score [8]: 6.38
PBM binding z-score [9]: 3.39
PBM binding z-score [10]: 5.82
PBM binding z-score [11]: 8.12
PBM binding z-score [12]: 8.13
PBM binding z-score [13]: 2.44
PBM binding z-score [14]: 0.8
PBM binding z-score [15]: 1.5
PBM binding z-score [16]: 1.15
PBM binding z-score [17]: 0.012
PBM binding z-score [18]: 1.98
PBM binding z-score [19]: 0.192
PBM binding z-score [20]: 3.63

ATCTCTTGGTAAAAGTTCAGTGAATCCCGAGGAT
PBM binding z-score [1]: 0.493
PBM binding z-score [2]: 1.23
PBM binding z-score [3]: 1.42
PBM binding z-score [4]: 0.868
PBM binding z-score [5]: 1.09
PBM binding z-score [6]: 1.58
PBM binding z-score [7]: 1.87
PBM binding z-score [8]: 4.15
PBM binding z-score [9]: 1.88
PBM binding z-score [10]: 3.88
PBM binding z-score [11]: -0.122
PBM binding z-score [12]: 0.894
PBM binding z-score [13]: 0.627
PBM binding z-score [14]: 0.652
PBM binding z-score [15]: 1.46
PBM binding z-score [16]: 1.83
PBM binding z-score [17]: 1.58
PBM binding z-score [18]: 1.1
PBM binding z-score [19]: 1.12
PBM binding z-score [20]: 2.37

CAAACTAGGTCACGGAAGGTCAAAGTCGAATGAC
PBM binding z-score [1]: 7.44
PBM binding z-score [2]: 7.64
PBM binding z-score [3]: 6.7
PBM binding z-score [4]: 6.73
PBM binding z-score [5]: 1.71
PBM binding z-score [6]: 6.26
PBM binding z-score [7]: 10.3
PBM binding z-score [8]: 8.41
PBM binding z-score [9]: 7.26
PBM binding z-score [10]: 8.7
PBM binding z-score [11]: 8.57
PBM binding z-score [12]: 8.97
PBM binding z-score [13]: 6.9
PBM binding z-score [14]: 4.23
PBM binding z-score [15]: 7.08
PBM binding z-score [16]: 6.99
PBM binding z-score [17]: 2.28
PBM binding z-score [18]: 6.84
PBM binding z-score [19]: 3.11
PBM binding z-score [20]: 5.29

ACTATTAGTTGACTTAGGGCAACCGTTACGACGC
PBM binding z-score [1]: 0.212
PBM binding z-score [2]: 0.547
PBM binding z-score [3]: 0.268
PBM binding z-score [4]: 0.434
PBM binding z-score [5]: 0.514
PBM binding z-score [6]: 0.372
PBM binding z-score [7]: 0.776
PBM binding z-score [8]: 0.417
PBM binding z-score [9]: 0.154
PBM binding z-score [10]: 0.461
PBM binding z-score [11]: 0.596
PBM binding z-score [12]: 0.527
PBM binding z-score [13]: 1.12
PBM binding z-score [14]: 0.546
PBM binding z-score [15]: 0.51
PBM binding z-score [16]: 0.554
PBM binding z-score [17]: 0.502
PBM binding z-score [18]: 0.863
PBM binding z-score [19]: 0.271
PBM binding z-score [20]: 0.949

CCTCGGAGGAAAGAAGGTCAGAGCTGTCCGCTTT
PBM binding z-score [1]: 0.768
PBM binding z-score [2]: 1.38
PBM binding z-score [3]: -0.152
PBM binding z-score [4]: 0.92
PBM binding z-score [5]: -0.651
PBM binding z-score [6]: 2.01
PBM binding z-score [7]: -0.343
PBM binding z-score [8]: 0.98
PBM binding z-score [9]: -0.857
PBM binding z-score [10]: 0.12
PBM binding z-score [11]: 0.673
PBM binding z-score [12]: 0.86
PBM binding z-score [13]: -2.12
PBM binding z-score [14]: -1.68
PBM binding z-score [15]: 1.32
PBM binding z-score [16]: 1.16
PBM binding z-score [17]: -0.583
PBM binding z-score [18]: 1.95
PBM binding z-score [19]: 0.0336
PBM binding z-score [20]: 2.27

GGTAGCAGGCCATTTGGGTCACTCAATGACGGGC
PBM binding z-score [1]: 0.428
PBM binding z-score [2]: 0.0822
PBM binding z-score [3]: -0.186
PBM binding z-score [4]: 0.118
PBM binding z-score [5]: -0.593
PBM binding z-score [6]: 1.49
PBM binding z-score [7]: 0.828
PBM binding z-score [8]: 0.694
PBM binding z-score [9]: -0.356
PBM binding z-score [10]: 0.275
PBM binding z-score [11]: 0.966
PBM binding z-score [12]: 2.81
PBM binding z-score [13]: -0.125
PBM binding z-score [14]: -0.507
PBM binding z-score [15]: 0.75
PBM binding z-score [16]: 0.505
PBM binding z-score [17]: -0.0413
PBM binding z-score [18]: 0.741
PBM binding z-score [19]: -0.36
PBM binding z-score [20]: 1.75
